# Like-named read-outs stand apart in the source and are kept apart here.
# Test system: PKN1
# Details: read-out: apparent Kd, n = 1
substance,measurement,setting,value
Lestaurtinib,potency estimated from few doses,"compound concentrations:100 nM and 1000 nM (sheet 'Lestaurtinib' of Supplementary Table 1),run:Lestaurtinib_02364_R2,Plate:MR002",0.487 µM
same,potency estimated from few doses,"compound concentrations:100 nM and 1000 nM (sheet 'Lestaurtinib' of Supplementary Table 1),run:Lestaurtinib_02364_R3,Plate:MR002",0.408 µM
same,potency estimated from few doses,"compound concentrations:100 nM and 1000 nM (sheet 'Lestaurtinib' of Supplementary Table 1),run:Lestaurtinib_02367_R1,Plate:MR003",0.44 µM
same,potency estimated from few doses,"compound concentrations:100 nM and 1000 nM (sheet 'Lestaurtinib' of Supplementary Table 1),run:Lestaurtinib_02367_R2,Plate:MR003",0.488 µM
same,potency estimated from few doses,"compound concentrations:100 nM and 1000 nM (sheet 'Lestaurtinib' of Supplementary Table 1),run:Lestaurtinib_02381_R1,Plate:MR004",0.35 µM
same,potency estimated from few doses,"compound concentrations:100 nM and 1000 nM (sheet 'Lestaurtinib' of Supplementary Table 1),run:Lestaurtinib_02381_R2,Plate:MR004",0.39 µM
same,potency estimated from few doses,"compound concentrations:100 nM and 1000 nM (sheet 'Lestaurtinib' of Supplementary Table 1),run:Lestaurtinib_02381_R3,Plate:MR004",0.242 µM
same,potency estimated from few doses,"compound concentrations:100 nM and 1000 nM (sheet 'Lestaurtinib' of Supplementary Table 1),run:Lestaurtinib_02407_R1,Plate:MR005",0.519 µM
same,potency estimated from few doses,"compound concentrations:100 nM and 1000 nM (sheet 'Lestaurtinib' of Supplementary Table 1),run:Lestaurtinib_02422_R1,Plate:MR006",0.327 µM
same,potency estimated from few doses,"compound concentrations:100 nM and 1000 nM (sheet 'Lestaurtinib' of Supplementary Table 1),run:Lestaurtinib_02422_R2,Plate:MR006",0.0525 µM
same,potency estimated from few doses,"compound concentrations:100 nM and 1000 nM (sheet 'Lestaurtinib' of Supplementary Table 1),run:Lestaurtinib_02437_R1,Plate:MR007",0.578 µM
same,potency estimated from few doses,"compound concentrations:100 nM and 1000 nM (sheet 'Lestaurtinib' of Supplementary Table 1),run:Lestaurtinib_02437_R2,Plate:MR007",0.49 µM
same,potency estimated from few doses,"compound concentrations:100 nM and 1000 nM (sheet 'Lestaurtinib' of Supplementary Table 1),run:Lestaurtinib_02438_R1,Plate:MR008",0.516 µM
same,potency estimated from few doses,"compound concentrations:100 nM and 1000 nM (sheet 'Lestaurtinib' of Supplementary Table 1),run:Lestaurtinib_02438_R2,Plate:MR008",0.52 µM
same,potency estimated from few doses,"compound concentrations:100 nM and 1000 nM (sheet 'Lestaurtinib' of Supplementary Table 1),run:Lestaurtinib_02438_R3,Plate:MR008",0.483 µM
same,potency estimated from few doses,"compound concentrations:100 nM and 1000 nM (sheet 'Lestaurtinib' of Supplementary Table 1),run:Lestaurtinib_02443_R1,Plate:MR009",0.429 µM
same,potency estimated from few doses,"compound concentrations:100 nM and 1000 nM (sheet 'Lestaurtinib' of Supplementary Table 1),run:Lestaurtinib_02443_R2,Plate:MR009",0.415 µM
same,potency estimated from few doses,"compound concentrations:100 nM and 1000 nM (sheet 'Lestaurtinib' of Supplementary Table 1),run:Lestaurtinib_02443_R3,Plate:MR009",0.397 µM
same,potency estimated from few doses,"compound concentrations:100 nM and 1000 nM (sheet 'Lestaurtinib' of Supplementary Table 1),run:Lestaurtinib_02473_R1,Plate:MR010",0.43 µM
same,potency estimated from few doses,"compound concentrations:100 nM and 1000 nM (sheet 'Lestaurtinib' of Supplementary Table 1),run:Lestaurtinib_02473_R2,Plate:MR010",0.385 µM
same,potency estimated from few doses,"compound concentrations:100 nM and 1000 nM (sheet 'Lestaurtinib' of Supplementary Table 1),run:Lestaurtinib_02482_R1,Plate:MR011",0.508 µM
same,potency estimated from few doses,"compound concentrations:100 nM and 1000 nM (sheet 'Lestaurtinib' of Supplementary Table 1),run:Lestaurtinib_02482_R2,Plate:MR011",0.46 µM
same,potency estimated from few doses,"compound concentrations:100 nM and 1000 nM (sheet 'Lestaurtinib' of Supplementary Table 1),run:Lestaurtinib_02482_R3,Plate:MR011",0.432 µM
same,potency estimated from few doses,"compound concentrations:100 nM and 1000 nM (sheet 'Lestaurtinib' of Supplementary Table 1),run:Lestaurtinib_02487_R3,Plate:MR012",0.5 µM
same,potency estimated from few doses,"compound concentrations:100 nM and 1000 nM (sheet 'Lestaurtinib' of Supplementary Table 1),run:Lestaurtinib_02496_R1,Plate:MR013",0.473 µM
same,potency estimated from few doses,"compound concentrations:100 nM and 1000 nM (sheet 'Lestaurtinib' of Supplementary Table 1),run:Lestaurtinib_02496_R2,Plate:MR013",0.455 µM
same,potency estimated from few doses,"compound concentrations:100 nM and 1000 nM (sheet 'Lestaurtinib' of Supplementary Table 1),run:Lestaurtinib_02496_R3,Plate:MR013",0.459 µM
same,potency estimated from few doses,"compound concentrations:100 nM and 1000 nM (sheet 'Lestaurtinib' of Supplementary Table 1),run:Lestaurtinib_02566_R1,Plate:MR014",0.512 µM
same,potency estimated from few doses,"compound concentrations:100 nM and 1000 nM (sheet 'Lestaurtinib' of Supplementary Table 1),run:Lestaurtinib_02566_R3,Plate:MR014",0.539 µM
same,potency estimated from few doses,"compound concentrations:100 nM and 1000 nM (sheet 'Lestaurtinib' of Supplementary Table 1),run:Lestaurtinib_02572_R1,Plate:MR015",0.628 µM
same,potency estimated from few doses,"compound concentrations:100 nM and 1000 nM (sheet 'Lestaurtinib' of Supplementary Table 1),run:Lestaurtinib_02572_R2,Plate:MR015",0.517 µM
same,potency estimated from few doses,"compound concentrations:100 nM and 1000 nM (sheet 'Lestaurtinib' of Supplementary Table 1),run:Lestaurtinib_02572_R3,Plate:MR015",0.559 µM
same,potency estimated from few doses,"compound concentrations:100 nM and 1000 nM (sheet 'Lestaurtinib' of Supplementary Table 1),run:Lestaurtinib_02577_R2,Plate:MR016",0.613 µM
same,potency estimated from few doses,"compound concentrations:100 nM and 1000 nM (sheet 'Lestaurtinib' of Supplementary Table 1),run:Lestaurtinib_02577_R3,Plate:MR016",0.47 µM
same,potency estimated from few doses,"compound concentrations:100 nM and 1000 nM (sheet 'Lestaurtinib' of Supplementary Table 1),run:Lestaurtinib_02584_R1,Plate:MR017",0.493 µM
same,potency estimated from few doses,"compound concentrations:100 nM and 1000 nM (sheet 'Lestaurtinib' of Supplementary Table 1),run:Lestaurtinib_02584_R2,Plate:MR017",0.437 µM
same,potency estimated from few doses,"compound concentrations:100 nM and 1000 nM (sheet 'Lestaurtinib' of Supplementary Table 1),run:Lestaurtinib_02584_R3,Plate:MR017",0.508 µM
same,potency estimated from few doses,"compound concentrations:100 nM and 1000 nM (sheet 'Lestaurtinib' of Supplementary Table 1),run:Lestaurtinib_02601_R1,Plate:MR018",0.58 µM
same,potency estimated from few doses,"compound concentrations:100 nM and 1000 nM (sheet 'Lestaurtinib' of Supplementary Table 1),run:Lestaurtinib_02601_R2,Plate:MR018",0.523 µM
same,potency estimated from few doses,"compound concentrations:100 nM and 1000 nM (sheet 'Lestaurtinib' of Supplementary Table 1),run:Lestaurtinib_02601_R3,Plate:MR018",0.615 µM
same,potency estimated from few doses,"compound concentrations:100 nM and 1000 nM (sheet 'Lestaurtinib' of Supplementary Table 1),run:Lestaurtinib_02606_R3,Plate:MR019",0.534 µM
same,potency estimated from few doses,"compound concentrations:100 nM and 1000 nM (sheet 'Lestaurtinib' of Supplementary Table 1),run:Lestaurtinib_02624_R1,Plate:MR020",0.496 µM
